{"source": "the supplement of paper PMC7156485", "note": "± gives the standard deviation of the averaged measurements.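 Note: TDF denotes transformed human dermal fibroblasts of mesenchymal origin.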"}
{"test_system": "HCC1569", "test": "cell number relative to DMSO (% of DMSO); higher = more cells (less growth inhibition / toxicity)", "details": "concentration: 10 µM; 24 h", "summary_of_the_method": "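HCC1569 and TDF cells (800 per well, 384-well plates, RPMI with 10% FBS) were treated with compounds at 10 µM for 24 h at 37 °C, in triplicate. Cells were fixed in 3.7% formaldehyde and stained with a rabbit anti-H1.0 antibody, an AlexaFluor 647 secondary and DAPI; six fields per well were imaged at ×10. H1.0 nuclear intensity or cell number is expressed as percent of the plate DMSO control, taking the median of replicates. HCC1569 values were smoothed for positional effects.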"}
{"smiles": "CCCCCC(O)C=CC1C=CC(=O)C1CC=CCCCC(=O)O", "note": "(configuration not stated) [Prostaglandin A2]", "cell number": 103}
{"smiles": "COC(=O)c1ccc2c(c1)NC(=O)C2=C(Nc1ccc(N(C)C(=O)CN2CCN(C)CC2)cc1)c1ccccc1", "note": "[Vargatef]", "cell number": 95.2}
{"smiles": "C1COC(NC(C2CC2)C2CC2)=N1", "note": "[Rilmenidine hemifumarate]", "cell number": 95.7}
{"smiles": "CN1c2cc3c(cc2N=C(c2ccc(C(=O)O)cc2)c2ccccc21)C(C)(C)CCC3(C)C", "cell number": 77}
{"smiles": "CC1CCCC(C)N1NC(=O)c1ccc(Cl)c(S(N)(=O)=O)c1", "note": "(configuration not stated) [Clopamide]", "cell number": 100}
{"smiles": "CCCCC(=O)N(Cc1ccc(-c2ccccc2-c2nn[nH]n2)cc1)[C@H](C(=O)O)C(C)C", "cell number": 98.8}
{"smiles": "Cn1c(=O)c(-c2c(Cl)cccc2Cl)cc2cnc(Nc3cccc(C(=O)O)c3)nc21", "cell number": 69.7}
{"smiles": "CC(C)=CCC[C@@H](C)[C@H]1CC[C@H]2[C@@H]3CC=C4C[C@@H](O)CC[C@]4(C)[C@H]3CC[C@]12C", "note": "[(3beta)-cholesta-5,24-dien-3-ol]", "cell number": 103}
{"smiles": "CCCCCCCCCCCC=CCCCCC(=O)O", "note": "[6(E)-Octadecenoic acid]", "cell number": 100}
{"smiles": "CN(c1ccccc1CNc1nc(Nc2ccc3c(c2)CC(=O)N3)ncc1C(F)(F)F)S(C)(=O)=O", "cell number": 54.4}
{"smiles": "CC12CCC3c4ccc(O)cc4CCC3C1CC(O)C2O", "note": "(configuration not stated) [Estriol]", "cell number": 98.5}
{"smiles": "CCCCCCCCC=CCC=CCC=CCCCC(=O)O", "note": "[5(Z), 8(Z), 11(Z)-Eicosatrienoic Acid]", "cell number": "102 ± 2.9"}
{"smiles": "COc1ccc2[nH]c(S(=O)Cc3ncc(C)c(OC)c3C)nc2n1", "note": "(configuration not stated) [Tenatoprazole]", "cell number": 103}
{"smiles": "COc1ccc(CNC(=O)c2sc3nc(C)cc(C)c3c2N)cc1", "cell number": 100}
{"smiles": "CCC1(O)CC2CN(CCc3c([nH]c4ccccc34)C(C(=O)OC)(c3cc4c(cc3OC)N(C)C3C(O)(C(=O)OC)C(OC(C)=O)C5(CC)C=CCN6CCC43C65)C2)C1.O=S(=O)(O)O", "note": "(configuration not stated) [Vinblastine sulfate salt]", "cell number": 48.9}
{"smiles": "COc1cc2nccc(Oc3ccc(NC(=O)Nc4cc(C)on4)c(Cl)c3)c2cc1OC.O", "note": "[VEGFR Tyrosine Kinase Inhibitor IV]", "cell number": 82.4}
{"smiles": "CCCCN(CCCC)CC(O)c1cc(Cl)cc2c1-c1ccc(Cl)cc1/C2=C/c1ccc(Cl)cc1", "note": "(configuration not stated)", "cell number": 103}
{"smiles": "CON=C(C(=O)NC1C(=O)N2C(C(=O)[O-])=C(COC(C)=O)CSC12)c1csc(N)n1.[Na+]", "note": "(configuration not stated) [Cefotaxime sodium]", "cell number": 103}
{"smiles": "Cc1cnc(C(=O)NCCc2ccc(S(=O)(=O)NC(=O)NC3CCCCC3)cc2)cn1", "note": "[Glipizide]", "cell number": "106 ± 3.7"}
{"smiles": "COc1cc2c(cc1OC)C1C(=O)c3ccc4c(c3OC1CO2)C=CC(C)(C)O4", "note": "(configuration not stated) [Degeulin]", "cell number": 72.6}
{"smiles": "Cc1cccc(-c2[nH]ncc2-c2ccc3ncccc3n2)n1", "cell number": 96.6}
{"smiles": "O=C1OC(C(O)CO)C(O)=C1O", "note": "(configuration not stated) [Ascorbic acid]", "cell number": 100}
{"smiles": "N=S(=O)([O-])Cc1noc2ccccc12.[Na+]", "note": "[Zonisamide sodium]", "cell number": 104}
{"smiles": "O=C(O)CC/C=C\\C[C@H]1CO[C@@H](c2ccccc2Cl)O[C@H]1c1ccccc1O", "cell number": 100}
{"smiles": "Cl.NCC1OC(C23CC4CC(CC(C4)C2)C3)Cc2c1ccc(O)c2O", "note": "(configuration not stated)", "cell number": 73.5}
{"smiles": "CC(OC1OCCN(Cc2nc(=O)[nH][nH]2)C1c1ccc(F)cc1)c1cc(C(F)(F)F)cc(C(F)(F)F)c1", "note": "(configuration not stated) [Aprepitant]", "cell number": 101}
{"smiles": "COc1cc2ncnc(Nc3ccc(F)c(Cl)c3)c2cc1OCCCN1CCOCC1", "note": "[Gefitinib]", "cell number": "82 ± 11"}
{"smiles": "NC(CO)(CO)CO.O=C(c1ccccc1)c1ccc2n1CCC2C(=O)O", "note": "(configuration not stated) [Ketorolac tris salt]", "cell number": 101}
{"smiles": "CSc1nc(N)c2ncn(C3OC(COP(=O)([O-])OP(=O)([O-])[O-])C(O)C3O)c2n1.[Na+].[Na+].[Na+]", "note": "(configuration not stated) [2-Methylthioadenosine diphosphate trisodium]", "cell number": 99.9}
{"smiles": "COC(=O)c1ccc2c(c1)nc(NC(=O)c1ccccc1)n2CCCc1ccccc1", "cell number": 80.4}
{"smiles": "CC1C(NC(=O)C(=NOC(C)(C)C(=O)O)c2csc(N)n2)C(=O)N1S(=O)(=O)O", "note": "(configuration not stated) [Aztreonam]", "cell number": 105}
{"smiles": "CCCCS(=N)(=O)CCC(N)C(=O)O", "note": "(configuration not stated) [Buthionine sulfoximine]", "cell number": 95.9}
